Assay results: ChEMBL document CHEMBL3988442, “University of Dundee, Small-Polar-MMV Screening Library” (2021)
Among all 48,000 compounds or so, about 13,000 (27%) showed an effect of 50% or more. The list shows a part of the results.

system: Wolbachia pipientis; test: Anti-Wolbachia Cell-Based Screen; type: functional; parameters: scale not given: in the data most compounds retested in dose-response had high values; details: 5 µM

| Compound | Percent Effect |
| --- | --- |
| CC(NC(=O)N(C)Cc1ccsc1)c1ccc2c(c1)OCO2 (stereo not drawn) | -7.719% |
| Cc1csc(Nc2cc(C3CN(C(C)C)C3)nc(C)n2)n1 | 95.99% |
| CNc1nccc(-c2cnc3sc(C)c(C)n3c2=O)n1 | 88.7% |
| O=C(NC1CC(=O)N(C2Cc3ccccc3C2)C1)c1ccsc1 (stereo not drawn) | -4.544% |
| Cc1cc2nc(C(C)C)cc(NCCc3ccncc3)n2n1 | 142% |
| Cc1cc(N[C@H](CO)COCc2ccccc2)n2nc(C)cc2n1 | 2.305% |
| CCc1noc(CNc2cccc(C(=O)N3CCSCC3)c2)n1 | 10.06% |
| COc1cc(NC(=O)N(C)CCC2CC2)ncn1 | 6.653% |
| CCOc1cccc(C(=O)N2CCN(c3nccc(OC)n3)CC2)c1 | -0.7298% |
| COc1cc(OC)c(-c2nc3c([nH]2)c(C2CC2)nn3C)cc1OC | 11.95% |
| CCN(CCc1nc2cc(C)ccc2[nH]1)C(=O)[C@@H](N)CCSC | 1.745% |
| CC(NC(=O)NCCCc1n[nH]c(N)c1C#N)c1cccs1 (stereo not drawn) | -7.784% |
| COCC1CC2(CCN(Cc3nccs3)CC2)CN1Cc1ccccn1.O=C(O)C(F)(F)F.O=C(O)C(F)(F)F.O=C(O)C(F)(F)F (stereo not drawn) | 106.7% |
| CCS(=O)(=O)c1ncc(CN2CCOCC2)n1CCCc1ccccc1 | 6.125% |
| CCOCc1nc(-c2ccc(F)cc2Cl)n(C)n1 | 104.7% |
| Cc1cccc(C(=O)N2CCO[C@H]3[C@H](OCCN(C)C)CC[C@@H]32)n1 | 97.76% |
| Cc1csc2c(=O)n3c(nc12)CCN(C(=O)c1cccnc1)CC3 | -6.131% |
| CC(C)COc1cncc(NC(CO)c2ccco2)n1 (stereo not drawn) | -5.064% |
| COc1ccc(-c2cnc(CN3CCCC3Cn3cncn3)o2)cc1 (stereo not drawn) | -4.543% |
| Cc1noc(CCCC(=O)NCC(c2ccco2)N2CCCCC2)n1 (stereo not drawn) | -0.8117% |
| O=C(CCCc1nc2ccccc2[nH]1)N1CCCC(n2cccn2)C1 (stereo not drawn) | -6.233% |
| CSCCC(O)C(=O)N1CCCN(Cc2cccnc2)CC1 (stereo not drawn) | -2.174% |
| CN(Cc1ccsc1)C(=O)c1nc(N2CCCCC2)ncc1Cl | 3.668% |

| Compound | Percent Effect |
| --- | --- |
| CC(NCCCn1ccnc1)c1ccc(N2CCCS2(=O)=O)cc1 (stereo not drawn) | -4.666% |
| O=C(c1cccc(O)c1)N1C[C@@H](CN2CCCCC2)[C@@H](CO)C1 | 36.38% |
| COCC(=O)N1CCC2(CC1)CCN(Cc1ccccn1)C2=O.O=C(O)C(F)(F)F | -18.96% |
| CN(C)C(=O)c1nnn(-c2ccc(Br)cc2)n1 | 110.9% |
| CCn1ccc2ccnc(CC3CN(C(=O)c4cnco4)C3)c21 | 144.4% |
| COc1ccc(N(C(=O)c2cnc(C)cn2)C(C)C)cc1F | 9.374% |
| CNC(=O)CN(C)C1CCN(c2ccc(Cl)cc2)CC1 | 12.22% |
| COc1nccnc1-c1cc(NC2CCCC2)nc2[nH]ccc12 | -1.982% |
| CCC(CNC(=O)c1ccccn1)N1CCc2ccccc2C1 (stereo not drawn) | 2.728% |
| CN(CC(=O)NCC(=O)Nc1ccc(F)cc1)Cc1cccs1 | 82.61% |
| N#Cc1ccc(CN2CCc3sccc3C2)c(F)c1 | 2.911% |
| CCc1nc(CN2CCCN(C(=O)c3cn[nH]c3CC)CC2)cs1 | 9.391% |
| CC(=O)NC1CCN(c2nc(C)nc3c2c(C)nn3C)C1 (stereo not drawn) | -5.882% |
| COc1ccc(-c2cnc(N)nc2C2CCCNC2)cc1.Cl (stereo not drawn) | 80.9% |
| Cc1ccc(C(=O)N2CCC3(CCN3c3ncccn3)C2)cn1.O=C(O)C(F)(F)F (stereo not drawn) | 98.39% |
| CCC(CC)NC(=O)c1ncn2c1CN(CC)S(=O)(=O)c1ccccc1-2.O=C(O)C(F)(F)F | 4.599% |
| O=C(c1ccc(F)cc1)N1C[C@@H]2CN(c3ncccn3)C[C@@H]2C1 | 2.652% |
| CCCNC(=O)CNc1cc(C#N)ccc1OCC | -1.533% |
| CCN1CC(CN(C)Cc2nc(-c3cccc(Cl)c3)oc2C)CC1=O (stereo not drawn) | 102.8% |
| Cc1cc(C(=O)NCC(C)N2CCc3ccccc32)on1 (stereo not drawn) | 128.5% |
| Cc1ccc(SCC(=O)NS(=O)(=O)c2ccc3c(c2)OCCO3)cc1 | -12.07% |
| CC(C1CCN(Cc2c(Cl)cncc2Cl)CC1)N1CCN(C)CC1 (stereo not drawn) | -10.06% |
| O[C@H]1CCN(CC2CCOC2)[C@H]1Cc1ccncc1 (stereo partly drawn) | -12.65% |

| Compound | Percent Effect |
| --- | --- |
| CC(=O)N1CCCC2(CN(Cc3ccc(C)s3)CCO2)C1.O=C(O)C(F)(F)F (stereo not drawn) | 0.2205% |
| Cc1nc(COC[C@@H]2CCC[C@@]23CNCCO3)cs1.Cl.Cl | -7.746% |
| CC(C)NC(=O)C1CCN(Cn2ccc(-c3ccc(F)cc3)n2)CC1 | 3.574% |
| CC(C)c1nc(C(=O)N(C)c2ccc(Br)cn2)cs1 | -16% |
| CCN(Cc1ccc2c(c1)OCO2)Cc1nc2c(cnn2C)c(=O)[nH]1 | 112.4% |
| CN1CCC2(CCC1=O)CCN(C(=O)Cc1ccc(O)c(F)c1)CC2 | 0.2124% |
| CC(C)c1nc(C2CCCN(C(=O)c3ccnc(N(C)C)c3)C2)no1 (stereo not drawn) | -3.864% |
| CCOC(C)c1nc(Cn2cccn2)cs1 (stereo not drawn) | -9.016% |
| O=C(CCn1cccn1)NCC(c1cccs1)N1CCCC1 (stereo not drawn) | -57.56% |
| N[C@H]1CN(C(=O)Cc2ccc(CO)cc2)C[C@@H]1C1CC1 | -4.225% |
| CCOC(=O)N1[C@@H](c2ccco2)[C@@H](C(=O)O)C[C@]12CCCCNC2=O | 122.2% |
| Cc1occc1C(=O)N1CCOCC2(CCN(Cc3nccs3)C2)C1.O=C(O)C(F)(F)F (stereo not drawn) | -1.117% |
| CO[C@@H]1CN(c2ccccc2)S(=O)(=O)[C@@]12CCN(Cc1cncs1)C2 | 104.5% |
| CNC(=O)Cn1nnc(-c2cc3ccccc3o2)n1 | -5.513% |
| CN(CC(=O)N1CCCC(n2ccnc2)C1)c1cnccn1 (stereo not drawn) | -4.389% |
| CN1CC2(CCN(CCOCCO)CC2)CC(c2ccccc2)C1=O (stereo not drawn) | -8.792% |
| Cc1cc(C(=O)N2C[C@@H]3COC[C@]3(CN(C)C)C2)c(C)o1.O=C(O)C(F)(F)F | -9.437% |
| CCOCC1CC2(CCN(C(=O)C3CC=CC3)CC2)CO1 (stereo not drawn) | -13.65% |
| Cc1sc2ncc(-c3ccnc(NC4CCN(C)CC4)n3)c(=O)n2c1C | 102.6% |
| Cc1occc1C(=O)N1CCC2(CCN(Cc3nccs3)C2)CC1.O=C(O)C(F)(F)F | -10.35% |
| C[C@H]1C(=O)NC[C@H]2CN(Cc3cccc(F)c3)C[C@H]21.O=C(O)C(F)(F)F | 100.1% |
| c1ccc(-n2cc(CN3CCCC(Cn4cncn4)C3)nn2)cc1 (stereo not drawn) | 6.927% |
